Experimental data as given in the supplement of paper PMC10849652.
Of roughly 7,900 targets only a part is listed; those with a hit were picked by preference. About 0.6% of all pairs of compound and target were hits. A number with no mark means an inactive call.

Columns and labels:
Test in all cases: log2 fold change, soluble protein after heating vs DMSO (PISA); higher = thermal stabilisation; K562 cells, 10 uM, 30 min; active = over 0.2 and 3.5 SD of the protein, either way, in both replicates (recomputed)
[1] = compound: COC1=CC=C(C=C1)CN2C=CC3=C2C=C(C=C3)C(=O)NO
How it was run: (§1)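 K562 cells at 2×10^6 cells/mL were treated for 30 min with 10 μM compound, and aliquots were heated for 3 min over 48°C-58°C before pooling. Extraction used PBS with 0.5% NP-40 at 4°C, and soluble protein was the supernatant after 21,000xg for 90 min, measured by TMTpro 16plex LC-MS/MS with channel sums equalised. Thermal stability values, relative to control samples and from duplicates, are log2 fold changes.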

filanesib = compound: CON(C)C(=O)N1N=C(c2cc(F)ccc2F)S[C@@]1(CCCN)c1ccccc1 [filanesib]
How it was run: as §1

zotarolimus = compound: CO[C@H]1C[C@@H]2CC[C@@H](C)[C@@](O)(O2)C(=O)C(=O)N2CCCC[C@H]2C(=O)O[C@H]([C@H](C)C[C@@H]2CC[C@H](n3cnnn3)[C@H](OC)C2)CC(=O)[C@H](C)/C=C(\C)[C@@H](O)[C@@H](OC)C(=O)[C@H](C)C[C@H](C)/C=C/C=C/C=C/1C [zotarolimus]
How it was run: as §1

idasanutlin = compound: COc1cc(C(=O)O)ccc1NC(=O)[C@@H]1N[C@@H](CC(C)(C)C)[C@](C#N)(c2ccc(Cl)cc2F)[C@H]1c1cccc(Cl)c1F [idasanutlin]
How it was run: as §1

alisertib = compound: COc1cc(Nc2ncc3c(n2)-c2ccc(Cl)cc2C(c2c(F)cccc2OC)=NC3)ccc1C(=O)O [alisertib]
How it was run: as §1

[2] = compound: COc1cc2nc(-c3cc(F)ccc3O)nc(N[C@@H]3CNC[C@H]3C(C)(C)O)c2cc1OC
How it was run: as §1

gefitinib = compound: COc1cc2ncnc(Nc3ccc(F)c(Cl)c3)c2cc1OCCCN1CCOCC1 [gefitinib]
How it was run: as §1

[3] = compound: COc1cccc2cc(-c3nc([C@H]4CC[C@H](C(=O)O)CC4)n4ncnc(N)c34)[nH]c12
How it was run: as §1

lapatinib = compound: CS(=O)(=O)CCNCc1ccc(-c2ccc3ncnc(Nc4ccc(OCc5cccc(F)c5)c(Cl)c4)c3c2)o1 [lapatinib]
How it was run: as §1

pictilisib = compound: CS(=O)(=O)N1CCN(Cc2cc3nc(-c4cccc5[nH]ncc45)nc(N4CCOCC4)c3s2)CC1 [pictilisib]
How it was run: as §1

[4] = compound: CS(=O)(=O)c1ccc(-c2cnc(N)c(C(=O)Nc3ccccc3)n2)cc1
How it was run: as §1

crizotinib = compound: C[C@@H](Oc1cc(-c2cnn(C3CCNCC3)c2)cnc1N)c1c(Cl)ccc(F)c1Cl [crizotinib]
How it was run: as §1

[5] = compound: C[C@@H]1COCCN1C2=NC(=NC(=C2)C3(CC3)S(=O)(=O)C)C4=C5C=CNC5=CC=C4
How it was run: as §1

[6] = compound: C[C@H](C1=CC=C(C=C1)C(=O)NC2=C3C=CNC3=NC=C2)N
How it was run: as §1

duvelisib = compound: C[C@H](Nc1ncnc2nc[nH]c12)c1cc2cccc(Cl)c2c(=O)n1-c1ccccc1 [duvelisib]
How it was run: as §1

gandotinib = compound: Cc1cc(Nc2cc(CN3CCOCC3)c3nc(C)c(Cc4ccc(Cl)cc4F)n3n2)n[nH]1 [gandotinib]
How it was run: as §1

tozasertib = compound: Cc1cc(Nc2cc(N3CCN(C)CC3)nc(Sc3ccc(NC(=O)C4CC4)cc3)n2)n[nH]1 [tozasertib]
How it was run: as §1

[7] = compound: Cc1cc(SCc2sc(-c3ccc(C(F)(F)F)cc3)nc2C)ccc1OCC(=O)O
How it was run: as §1

doramapimod = compound: Cc1ccc(-n2nc(C(C)(C)C)cc2NC(=O)Nc2ccc(OCCN3CCOCC3)c3ccccc23)cc1 [doramapimod]
How it was run: as §1

ispinesib = compound: Cc1ccc(C(=O)N(CCCN)[C@@H](c2nc3cc(Cl)ccc3c(=O)n2Cc2ccccc2)C(C)C)cc1 [ispinesib]
How it was run: as §1

Sequence of UniProt Q8WWV3 (Q8WWV3 whole entry, looked up): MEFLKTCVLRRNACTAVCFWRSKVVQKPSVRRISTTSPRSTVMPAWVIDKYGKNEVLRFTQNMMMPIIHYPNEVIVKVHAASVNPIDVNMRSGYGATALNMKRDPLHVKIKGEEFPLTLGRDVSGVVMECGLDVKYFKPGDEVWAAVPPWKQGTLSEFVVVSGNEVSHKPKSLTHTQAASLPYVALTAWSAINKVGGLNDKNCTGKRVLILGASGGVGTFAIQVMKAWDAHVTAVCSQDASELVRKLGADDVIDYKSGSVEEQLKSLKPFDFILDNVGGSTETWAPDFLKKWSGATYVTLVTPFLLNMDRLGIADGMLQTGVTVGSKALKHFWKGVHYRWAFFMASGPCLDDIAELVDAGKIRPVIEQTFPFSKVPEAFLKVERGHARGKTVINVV
Sequence of UniProt Q5VTB9 (Q5VTB9 whole entry, looked up): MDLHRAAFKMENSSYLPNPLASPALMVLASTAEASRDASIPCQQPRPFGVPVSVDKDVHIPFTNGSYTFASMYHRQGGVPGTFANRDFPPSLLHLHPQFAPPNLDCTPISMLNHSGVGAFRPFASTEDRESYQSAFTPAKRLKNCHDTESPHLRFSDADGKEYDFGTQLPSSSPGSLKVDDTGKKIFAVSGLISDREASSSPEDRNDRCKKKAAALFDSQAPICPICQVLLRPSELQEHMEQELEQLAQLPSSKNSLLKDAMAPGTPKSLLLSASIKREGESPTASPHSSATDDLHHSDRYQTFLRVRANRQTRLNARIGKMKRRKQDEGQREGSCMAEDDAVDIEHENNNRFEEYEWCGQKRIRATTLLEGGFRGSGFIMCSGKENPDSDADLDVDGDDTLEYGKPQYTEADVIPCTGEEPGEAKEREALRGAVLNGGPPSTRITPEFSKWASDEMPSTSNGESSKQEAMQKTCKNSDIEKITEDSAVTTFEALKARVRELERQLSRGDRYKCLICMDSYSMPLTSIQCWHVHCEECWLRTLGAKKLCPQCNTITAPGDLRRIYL
Sequence of UniProt Q15349 (Q15349 whole entry, looked up): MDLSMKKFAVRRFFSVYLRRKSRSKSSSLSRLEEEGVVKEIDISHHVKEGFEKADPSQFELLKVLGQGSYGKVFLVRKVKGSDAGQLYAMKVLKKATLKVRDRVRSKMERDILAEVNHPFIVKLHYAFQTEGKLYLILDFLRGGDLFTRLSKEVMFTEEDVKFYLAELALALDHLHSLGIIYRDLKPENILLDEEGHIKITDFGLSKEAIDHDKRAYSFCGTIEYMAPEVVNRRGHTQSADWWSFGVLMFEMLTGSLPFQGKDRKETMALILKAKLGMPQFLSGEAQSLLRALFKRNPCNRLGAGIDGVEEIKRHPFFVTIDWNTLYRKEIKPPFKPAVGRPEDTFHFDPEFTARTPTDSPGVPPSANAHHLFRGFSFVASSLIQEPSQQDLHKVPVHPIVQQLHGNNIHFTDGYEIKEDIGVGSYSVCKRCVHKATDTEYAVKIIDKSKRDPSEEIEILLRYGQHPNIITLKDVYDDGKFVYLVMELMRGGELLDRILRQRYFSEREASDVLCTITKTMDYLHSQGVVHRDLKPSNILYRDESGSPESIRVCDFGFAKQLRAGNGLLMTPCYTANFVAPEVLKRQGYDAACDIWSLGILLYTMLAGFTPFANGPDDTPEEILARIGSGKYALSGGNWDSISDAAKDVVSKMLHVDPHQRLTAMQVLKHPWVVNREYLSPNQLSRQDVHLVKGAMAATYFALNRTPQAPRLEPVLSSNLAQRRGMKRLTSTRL
Sequence of UniProt Q8NBJ9 (Q8NBJ9 whole entry, looked up): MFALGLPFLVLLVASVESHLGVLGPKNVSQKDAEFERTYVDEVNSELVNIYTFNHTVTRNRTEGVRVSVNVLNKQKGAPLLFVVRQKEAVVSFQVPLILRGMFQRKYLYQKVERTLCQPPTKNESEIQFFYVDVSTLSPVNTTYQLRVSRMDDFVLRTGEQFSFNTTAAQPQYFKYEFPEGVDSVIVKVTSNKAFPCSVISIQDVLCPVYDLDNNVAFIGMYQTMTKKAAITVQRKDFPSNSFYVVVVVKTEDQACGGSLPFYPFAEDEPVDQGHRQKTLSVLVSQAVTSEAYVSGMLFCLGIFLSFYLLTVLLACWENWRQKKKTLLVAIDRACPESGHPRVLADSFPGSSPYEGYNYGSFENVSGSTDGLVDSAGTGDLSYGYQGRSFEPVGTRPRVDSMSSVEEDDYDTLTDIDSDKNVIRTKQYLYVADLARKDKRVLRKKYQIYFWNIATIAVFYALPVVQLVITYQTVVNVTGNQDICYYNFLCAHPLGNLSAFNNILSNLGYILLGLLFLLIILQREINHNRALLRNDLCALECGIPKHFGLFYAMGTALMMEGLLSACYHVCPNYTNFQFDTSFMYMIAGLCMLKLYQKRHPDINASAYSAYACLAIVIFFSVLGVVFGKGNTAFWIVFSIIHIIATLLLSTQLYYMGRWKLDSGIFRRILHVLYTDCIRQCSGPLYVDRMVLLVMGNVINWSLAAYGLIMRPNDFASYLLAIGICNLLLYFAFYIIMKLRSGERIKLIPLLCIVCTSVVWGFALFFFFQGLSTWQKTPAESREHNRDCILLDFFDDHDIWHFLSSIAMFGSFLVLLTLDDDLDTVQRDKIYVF
Sequence of UniProt Q13530 (Q13530 whole entry, looked up): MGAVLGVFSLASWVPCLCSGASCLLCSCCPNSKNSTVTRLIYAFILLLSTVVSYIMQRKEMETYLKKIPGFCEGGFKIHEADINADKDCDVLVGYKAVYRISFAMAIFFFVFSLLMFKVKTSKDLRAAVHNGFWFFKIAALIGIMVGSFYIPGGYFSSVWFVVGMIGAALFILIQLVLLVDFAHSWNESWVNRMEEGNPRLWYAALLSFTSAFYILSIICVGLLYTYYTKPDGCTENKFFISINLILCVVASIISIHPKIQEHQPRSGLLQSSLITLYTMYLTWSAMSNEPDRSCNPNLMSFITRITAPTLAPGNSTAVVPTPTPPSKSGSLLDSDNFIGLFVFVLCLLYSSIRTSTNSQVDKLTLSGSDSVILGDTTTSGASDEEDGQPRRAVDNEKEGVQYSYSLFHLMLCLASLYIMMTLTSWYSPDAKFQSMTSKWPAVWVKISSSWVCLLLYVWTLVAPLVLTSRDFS
Sequence of UniProt Q14493 (Q14493 whole entry, looked up): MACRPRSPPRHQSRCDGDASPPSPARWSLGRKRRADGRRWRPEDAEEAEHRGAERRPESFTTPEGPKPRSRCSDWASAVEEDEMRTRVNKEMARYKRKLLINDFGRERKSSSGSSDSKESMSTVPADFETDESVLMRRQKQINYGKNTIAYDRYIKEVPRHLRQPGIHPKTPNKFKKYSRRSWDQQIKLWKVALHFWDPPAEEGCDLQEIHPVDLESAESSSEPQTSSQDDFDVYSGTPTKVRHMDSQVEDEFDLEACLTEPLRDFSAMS
Sequence of UniProt Q9NQG5 (Q9NQG5 whole entry, looked up): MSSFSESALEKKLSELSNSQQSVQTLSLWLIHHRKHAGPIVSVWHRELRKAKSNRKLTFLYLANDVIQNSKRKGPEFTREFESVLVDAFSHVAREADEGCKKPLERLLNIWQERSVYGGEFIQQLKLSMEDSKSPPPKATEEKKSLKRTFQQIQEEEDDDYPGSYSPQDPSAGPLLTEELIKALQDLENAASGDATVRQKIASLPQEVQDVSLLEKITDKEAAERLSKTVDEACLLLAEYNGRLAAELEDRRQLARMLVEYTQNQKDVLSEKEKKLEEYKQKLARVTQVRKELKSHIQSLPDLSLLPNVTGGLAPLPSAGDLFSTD
Sequence of UniProt Q99961 (Q99961 whole entry, looked up): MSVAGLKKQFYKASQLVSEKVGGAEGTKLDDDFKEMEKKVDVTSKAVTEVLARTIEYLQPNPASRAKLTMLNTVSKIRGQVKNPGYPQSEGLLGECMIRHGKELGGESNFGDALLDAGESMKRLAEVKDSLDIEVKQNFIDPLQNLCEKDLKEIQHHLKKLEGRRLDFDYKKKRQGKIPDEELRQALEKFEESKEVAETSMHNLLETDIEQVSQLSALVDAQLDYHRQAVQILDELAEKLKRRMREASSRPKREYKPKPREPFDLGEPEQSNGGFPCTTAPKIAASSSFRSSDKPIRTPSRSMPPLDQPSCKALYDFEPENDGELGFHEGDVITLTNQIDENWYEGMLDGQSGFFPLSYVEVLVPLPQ
Sequence of UniProt Q5TA31 (Q5TA31 whole entry, looked up): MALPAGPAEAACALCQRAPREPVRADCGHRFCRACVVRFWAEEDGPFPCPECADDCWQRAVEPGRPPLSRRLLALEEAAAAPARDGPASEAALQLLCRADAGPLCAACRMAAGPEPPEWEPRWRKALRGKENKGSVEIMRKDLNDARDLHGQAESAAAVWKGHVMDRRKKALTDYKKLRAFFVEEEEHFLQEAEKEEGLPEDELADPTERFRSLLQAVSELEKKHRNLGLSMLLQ
Sequence of UniProt Q96I25 (Q96I25 whole entry, looked up): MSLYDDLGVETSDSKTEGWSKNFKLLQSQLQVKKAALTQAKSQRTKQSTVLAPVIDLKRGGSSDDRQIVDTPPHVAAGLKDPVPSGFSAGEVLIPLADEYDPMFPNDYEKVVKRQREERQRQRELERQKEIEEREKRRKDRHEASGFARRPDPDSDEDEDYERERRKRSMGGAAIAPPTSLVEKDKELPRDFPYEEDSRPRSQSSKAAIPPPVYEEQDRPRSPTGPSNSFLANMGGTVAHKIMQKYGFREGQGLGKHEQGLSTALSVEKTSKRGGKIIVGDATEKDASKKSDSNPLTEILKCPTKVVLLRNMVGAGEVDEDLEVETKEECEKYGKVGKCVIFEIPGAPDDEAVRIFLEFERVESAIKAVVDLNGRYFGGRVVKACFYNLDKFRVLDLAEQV

Row | Target | log2 fold change [1] | log2 fold change (filanesib) | log2 fold change (zotarolimus) | log2 fold change (idasanutlin) | log2 fold change (alisertib) | log2 fold change [2] | log2 fold change (gefitinib) | log2 fold change [3] | log2 fold change (lapatinib) | log2 fold change (pictilisib) | log2 fold change [4] | log2 fold change (crizotinib) | log2 fold change [5] | log2 fold change [6] | log2 fold change (duvelisib) | log2 fold change (gandotinib) | log2 fold change (tozasertib) | log2 fold change [7] | log2 fold change (doramapimod) | log2 fold change (ispinesib)
1 | SLBP (UniProt Q14493) | -0.148 | -0.035 | 0.112 | 0.224 | -0.152 | -0.199 | 0.034 | 0.077 | 0.004 | 0.05 | -0.026 | -0.042 | 0.132 | 0.003 | -0.128 | -0.022 | -0.012 | 0.055 | 0.007 | -0.063
2 | RBM17 (UniProt Q96I25) | 0.026 | 0.038 | 0.064 | 0.121 | -0.055 | -0.031 | 0.003 | 0.019 | 0 | -0.276 | -0.043 | -0.065 | 0.106 | 0.02 | 0.031 | -0.031 | 0.057 | 0.106 | -0.028 | 0.007
3 | RPS6KA2 isoform 2 (UniProt Q15349) | -0.023 | -0.006 | 0.016 | -0.033 | -0.052 | -0.259 | -0.078 | 0.001 | -0.011 | -0.106 | 0.026 | -0.148 | 0.128 | -0.057 | 0.047 | -0.048 | 0.042 | 0.063 | -0.057 | -0.058
4 | RPRD1B (UniProt Q9NQG5) | 0.014 | 0.022 | -0.018 | -0.031 | -0.011 | 0.106 | 0.037 | 0.061 | -0.004 | 0.019 | -0.104 | 0.072 | 0.062 | -0.042 | 0.078 | -0.227 | 0.023 | 0.062 | -0.044 | 0.039
5 | RPS19 (UniProt P39019) | 0 | 0.102 | -0.015 | 0.113 | -0.114 | -0.024 | -0.049 | -0.12 | 0.059 | -0.137 | -0.12 | 0.023 | -0.309 | 0.182 | -0.11 | 0.201 | 0.033 | 0.018 | 0.05 | -0.081
6 | RIPK1 (UniProt Q13546) | 0 | 0.049 | 0.098 | 0.022 | -0.052 | 0.032 | 0.043 | -0.214 | 0.055 | 0.027 | 0.058 | 0.274 | -0.01 | 0.09 | -0.1 | 0.301 | 1.05 (active) | 0.118 | 0.031 | -0.155
7 | RNF220 (UniProt Q5VTB9) | -0.004 | 0.108 | 0.062 | -0.006 | -0.062 | 0.047 | -0.032 | 0.002 | -0.006 | 0.068 | -0.001 | 0.096 | -0.003 | -0.042 | 0.055 | -0.012 | 0.043 | -0.011 | -0.057 | 0.073
8 | RPL31 (UniProt P62899) | -0.084 | 0.277 | -0.013 | 0.151 | -0.118 | -0.013 | -0.075 | -0.25 | 0.103 | -0.092 | -0.08 | 0.079 | -0.56 | 0.396 | -0.158 | 0.35 | 0.029 | -0.001 | 0.173 | -0.167
9 | RNF187 (UniProt Q5TA31) | 0.028 | 0.003 | -0.006 | -0.032 | -0.104 | 0.047 | -0.012 | -0.053 | -0.07 | -0.037 | -0.097 | -0.018 | -0.019 | -0.027 | 0.015 | -0.111 | -0.069 | 0.038 | 0.015 | 0.191
10 | RETSAT (UniProt Q6NUM9) | 0.051 | 0.109 | 0.094 | -0.077 | 0.067 | 0.064 | 0.052 | -0.093 | 0.192 | 0.074 | -0.038 | 0.005 | -0.129 | -0.003 | 0.083 | 0.284 | -0.103 | 0.036 | 0.147 | -0.008
11 | SH3GL1 (UniProt Q99961) | 0.046 | -0.047 | 0.062 | 0 | 0.012 | 0 | -0.029 | -0.048 | -0.008 | -0.005 | 0.067 | -0.144 | 0.024 | 0.062 | 0.019 | -0.031 | 0.045 | 0.103 | 0.007 | -0.156
12 | SERINC3 (UniProt Q13530) | -0.015 | -0.222 | -0.062 | 0.136 | 0 | -0.17 | -0.069 | 0.042 | -0.181 | 0.181 | 0.15 | -0.228 | 0.017 | 0.225 | 0.162 | -0.088 | 0.046 | 0.096 | -0.051 | -0.17
13 | SIDT2 isoform 2 (UniProt Q8NBJ9) | -0.062 | -0.08 | 0.127 | 0.01 | 0.082 | -0.065 | -0.207 | 0.009 | 0.004 | 0.044 | 0.132 | -0.026 | -0.017 | -0.004 | 0.059 | 0.006 | 0.004 | -0.186 | 0.254 | -0.143
14 | SENP6 (UniProt Q9GZR1) | 0.029 | 0.115 | -0.077 | 0.088 | -0.016 | 0.016 | 0.028 | 0.039 | 0.066 | 0.076 | -0.016 | -0.015 | -0.134 | -0.002 | 0.024 | -0.056 | 0.02 | -0.046 | 0.006 | -0.046
15 | RBM12 (UniProt Q9NTZ6) | 0.112 | -0.033 | 0.021 | -0.039 | 0.023 | -0.014 | 0.032 | 0.023 | -0.012 | -0.019 | 0.079 | 0.005 | 0.16 | -0.109 | 0.011 | -0.132 | 0.04 | 0.1 | -0.076 | 0.008
16 | RTN4IP1 (UniProt Q8WWV3) | 0.206 | -0.081 | 0.097 | 1.17 (active) | -0.22 | -0.013 | 0.125 | 0.256 | 0.003 | -0.003 | 0.015 | -0.084 | 0.064 | -0.045 | 0.276 | 0.117 | -0.108 | 0.225 | 0.041 | -0.137
